Results filed as inconclusive are left out. Calls of active or inactive are those of the source. The call rests on the fitted dose curve; in most records, active means well fitted activation curve with a large enough effect in the main read-out, with a control signal flat (not every such curve was filed as active); inconclusive means small, poorly fitted or top-dose-only effect, or effect the other way, or a change in a side signal; inactive means flat fitted curve, though single readings scatter.

Sequence of 3',5'-cyclic-AMP phosphodiesterase 4B (Homo sapiens) (Q07343 whole entry, looked up): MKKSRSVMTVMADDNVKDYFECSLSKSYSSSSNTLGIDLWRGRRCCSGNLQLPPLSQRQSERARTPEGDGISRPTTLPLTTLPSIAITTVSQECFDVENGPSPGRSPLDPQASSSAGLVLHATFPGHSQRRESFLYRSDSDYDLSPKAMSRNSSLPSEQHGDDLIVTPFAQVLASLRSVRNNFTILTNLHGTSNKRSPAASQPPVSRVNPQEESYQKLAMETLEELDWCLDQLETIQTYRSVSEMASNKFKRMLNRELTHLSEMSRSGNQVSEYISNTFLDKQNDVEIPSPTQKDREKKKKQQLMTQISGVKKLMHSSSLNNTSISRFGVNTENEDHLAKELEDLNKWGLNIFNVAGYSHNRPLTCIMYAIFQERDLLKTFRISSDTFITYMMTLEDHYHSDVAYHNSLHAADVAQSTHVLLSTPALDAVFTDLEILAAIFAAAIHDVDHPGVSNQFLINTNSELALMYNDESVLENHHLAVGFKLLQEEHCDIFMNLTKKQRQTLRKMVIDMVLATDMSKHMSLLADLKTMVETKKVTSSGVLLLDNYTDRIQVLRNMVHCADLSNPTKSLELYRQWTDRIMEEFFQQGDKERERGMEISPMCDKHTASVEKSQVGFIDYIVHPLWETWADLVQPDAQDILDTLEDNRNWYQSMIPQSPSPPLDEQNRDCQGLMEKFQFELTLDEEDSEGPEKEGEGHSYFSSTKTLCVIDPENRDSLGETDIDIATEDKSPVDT

The test concerns the target 3',5'-cyclic-AMP phosphodiesterase 4B (Homo sapiens) (UniProt Q07343). The experiment in a line: qHTS Assay for Inhibitors of PDE-IV (AID 607). Further: % of control where 0% means no effect. The conditions noted are these: HEK293 ACTOne CNG channel cells, membrane potential fluorescence; series mostly up to 22.9 µM; activation (PDE inhibition): at the top concentration. The text has this:
NIH Chemical Genomics Center [NCGC]
NIH Molecular Libraries Screening Centers Network [MLSCN]
The cyclic nucleotide phosphodiesterases (PDEs) are proteins that catalyze hydrolysis of 3', 5'-cyclic nucleotides, such as cyclic adenosine monophosphate (cAMP) and cyclic guanosine monophosphate (cGMP), to their corresponding 5'-nucleotide monophosphates. These enzymes play an important role in controlling cellular concentrations of cyclic nucleotides and have a central role in a variety of intracellular signaling events. cAMP PDEs are emerging as a promising class of drug targets in asthma and cardiovascular disease therapeutic areas.
There are no commercially available cell-based screening assays for PDE inhibitors: currently biochemical assays are done using pure substrates (cAMP or cGMP) and purified recombinant PDE enzymes. As with other biochemical screens on intracellular targets, false positives and false negatives may result from issues involving cell membrane permeability, cellular metabolism, and the like.
Here we report the development of a cell-based screening assay for cAMP phosphodiesterase (PDE) inhibitors. The assay is based on the BD ACTOne# technology (BD Biosciences) which utilizes a modified cyclic nucleotide-gated channel (CNG) to monitor intracellular cAMP changes in live cells. The CNG channel is localized on the plasma membrane, and opens when the intracellular cAMP level increases, resulting in ion flux and cell membrane depolarization. The influx of cations through the CNG channel can be quantified using membrane potential (MP) dyes. We modified the BD ACTOne technology to allow the detection of PDE inhibitors, and performed an inhibitor screen for PDE-IV, which is expressed endogenously in HEK293 cells. We optimized this assay in homogeneous 1536-well plate assay format for high throughput screening.
NCGC Assay Protocol Summary:
The medium contained 10% FBS (Invitrogen), 2 mM L-glutamine, and 250 ug/ml G418 (Cellgro) and 1 ug/ml puromycin (Clontech). ACTOneTM parental cells (BD Biosciences) were maintained in the same medium without puromycin.
The activity of the CNG channel was measured by BD ACTOneTM membrane potential dye kit (BD Biosciences). Forskolin, a positive control for cAMP activation and RO 20-1724, a PDE inhibitor, were both purchased from Sigma and solublized in DMSO.
Sequence,Parameter,Value,Description
1,Reagent,3 uL,1000 cells/well 1536 TC treated Black plate
3,Compound,0.5 uL,Kalypsys dispense RO 20-1724 100 uM final [A]
4,Reagent,3 uL,BD membrane potential dye
6,Compound,23 nL,Final concentration was 0.7nM to 22.9uM
8,Detector,EX 535 / EM 590 [B],Envision
Footnotes: [A] The stock 2 mM RO 20-1724 PDE inhibitor was made in 10 % DMSO. Parental cell line received 10 uM forskolin + 100 uM RO. [B] Envsion settings: Bottom Excitation 535/20 nm top emission 590/20, gain of 150 and 5 flashes per well.
Keywords: PDE, PDE-IV, cytotoxicity, flourescence, MLSMR, MLSCN, NIH Roadmap, qHTS, NCGC
Turning to `COc1ccc(NC(=O)N2CCC3(CC2)CCN(C(=O)c2csnn2)CC3)cc1`, the “activation (PDE inhibition)” value was 12% (inactive).

On to `COc1ccc(NC(=O)N2CC[C@@]3(CCCN(C(=O)c4ccc(OC)cc4)C3)C2)cc1`, for which the “activation (PDE inhibition)” value is 16.7% (inactive).

As for `Cc1cccc(CNc2ccnc(-c3cccnc3)n2)c1`, the “activation (PDE inhibition)” value was 4.58% (inactive).

Consider `CN(C)C(=O)c1ccc(-c2cncnc2N2CCNCC2)cc1`, for which the “activation (PDE inhibition)” value was 0.265% (inactive).

Take `COc1ccc(Oc2ncc3nc(CCc4ccccc4)c(=O)n(C[C@H]4CCCO4)c3n2)cc1`: the “activation (PDE inhibition)” value was 29.6% (inactive).

Turning to `COCC(=O)N1CCC2(CC1)CCN(C(=O)Nc1cccc(C#N)c1)CC2`, the “activation (PDE inhibition)” value was -18.7% (inactive).

Turning to `COc1ccccc1CN1CC[C@@]2(CCCN(C(=O)c3cccn3C)C2)C1`, the “activation (PDE inhibition)” value was 7.63% (inactive).

Take `COc1ccc(NC(=O)N2CC3(CCN(C(=O)c4cccn4C)CC3)C2)cc1`: the “activation (PDE inhibition)” value is -5.61% (inactive).

As for `COc1ccc(-n2c(=O)cnc3cnc(Oc4ccccc4)nc32)cc1`, the “activation (PDE inhibition)” value is -4.64% (inactive).

For the compound `CN1CCN(c2cc(-c3ccoc3)ncn2)CC1`, the “activation (PDE inhibition)” value is 11.5% (inactive).

Turning to `COc1ccc(CNc2ccnc(-c3ccccc3C(F)(F)F)n2)c(OC)c1`, the “activation (PDE inhibition)” value is 11.4% (inactive).

For the compound `COc1ccc(-c2nc3cnc(Oc4cccc(Cl)c4)nc3n(C3CC3)c2=O)cc1`, the “activation (PDE inhibition)” value is 1.82% (inactive).

For `CN1CCN(c2cc(-c3ccc(N(C)C)cc3)ncn2)CC1`, the “activation (PDE inhibition)” value was -1.38% (inactive).

As for `O=C(Nc1cccc(F)c1)N1CC2(CCN(C(=O)c3csnn3)CC2)C1`, the “activation (PDE inhibition)” value is -8.72% (inactive).

As to `O=C(c1cnccn1)N1CCC[C@@]2(CCN(C(c3ccccc3)c3ccccc3)C2)C1`, the “activation (PDE inhibition)” value is 5.9% (inactive).

As for `CN1CC[C@@]2(CCCN(C(=O)c3cccc(F)c3)C2)C1`, the “activation (PDE inhibition)” value is -6.72% (inactive).

`Cn1cc(-c2nc3cnc(N4CCOCC4)nc3n(C3CC3)c2=O)c2ccccc21`: the “activation (PDE inhibition)” value was -15.7% (inactive).

Take `CC(C)NC(=O)N1CC2(CCN(S(=O)(=O)c3ccccc3)CC2)C1`: the “activation (PDE inhibition)” value was -2.6% (inactive).

With `Cn1cccc1C(=O)N1CCC2(CCCN(c3ccccc3)C2)CC1`, the “activation (PDE inhibition)” value was 7.32% (inactive).

Consider `Cc1noc(C)c1-c1cc(N2CCN(C)CC2)ncn1`, for which the “activation (PDE inhibition)” value was -1.22% (inactive).

With `CC(C)NC(=O)N1CCCC2(CCN(C(=O)c3cccc(F)c3)CC2)C1`, the “activation (PDE inhibition)” value was -1.85% (inactive).

With `CS(=O)(=O)N1CCC[C@@]2(CCN(Cc3ccccc3)C2)C1`, the “activation (PDE inhibition)” value was 4.77% (inactive).

For `COc1ccccc1-c1nccc(-n2ccnc2)n1`, the “activation (PDE inhibition)” value was 13.4% (inactive).

Consider `COCCn1c(=O)c(-c2ccc(Cl)cc2)nc2cnc(Oc3cccc(Cl)c3)nc21`, for which the “activation (PDE inhibition)” value is 12.1% (inactive).

`c1ccc(-c2cccc(N3CC[C@@]4(CCCNC4)C3)c2)cc1`: the “activation (PDE inhibition)” value is 13.5% (inactive).

Regarding `CN(C)c1ncc2nc(-c3cccs3)c(=O)n(CCC#N)c2n1`, the “activation (PDE inhibition)” value was 15.2% (inactive).

On to `Cc1nc2cnc(Nc3ccccc3)nc2n(Cc2ccc(F)cc2)c1=O`, for which the “activation (PDE inhibition)” value is -7.67% (inactive).

On to `O=C(c1csnn1)N1CCC2(CCCN(c3ccccc3)C2)CC1`, for which the “activation (PDE inhibition)” value is 7.29% (inactive).

Turning to `O=c1c(-c2ccccc2)nc2cnc(N3CCNCC3)nc2n1-c1ccccc1`, the “activation (PDE inhibition)” value is -11.9% (inactive).

Turning to `CN1CCN(c2ncc3nc(-c4ccc(Cl)cc4)c(=O)n(-c4ccccc4)c3n2)CC1`, the “activation (PDE inhibition)” value is -14.3% (inactive).

`O=c1cnc2cnc(Oc3cccc(Cl)c3)nc2n1Cc1ccc(F)cc1`: the “activation (PDE inhibition)” value is 4.22% (inactive).

In the case of `COCC(=O)N1CCC2(CCCN(Cc3cc(C(F)(F)F)cc(C(F)(F)F)c3)C2)CC1`, the “activation (PDE inhibition)” value was -0.783% (inactive).

For `CS(=O)(=O)Nc1cccc(-c2cncnc2Nc2ccc(F)cc2)c1`, the “activation (PDE inhibition)” value is 23.3% (inactive).

On to `CC(=O)NCCNc1ncncc1-c1ccc(N(C)C)cc1`, for which the “activation (PDE inhibition)” value is 5.45% (inactive).

As for `COc1ccc(NC(=O)N2CC[C@@]3(CCCN(C(=O)c4csnn4)C3)C2)cc1`, the “activation (PDE inhibition)” value is 9.17% (inactive).

As to `CN1CCN(c2ncc3nc(-c4cccs4)c(=O)n(-c4ccccc4)c3n2)CC1`, the “activation (PDE inhibition)” value is -5.19% (inactive).

Turning to `O=c1c(-c2ccc(Cl)cc2)nc2cnc(N3CCOCC3)nc2n1C[C@H]1CCCO1`, the “activation (PDE inhibition)” value is -6.71% (inactive).

For the compound `Cc1cnc(CNc2ncncc2-c2c(C)noc2C)cn1`, the “activation (PDE inhibition)” value is 1.11% (inactive).

As to `CS(=O)(=O)N1CCC[C@@]2(CCN(C(=O)Nc3ccccc3)C2)C1`, the “activation (PDE inhibition)” value is 8.39% (inactive).

On to `COC(=O)N1CCC2(CC1)CN(C(c1ccccc1)c1ccccc1)C2`, for which the “activation (PDE inhibition)” value is 7.45% (inactive).

The values are drawn from PubChem BioAssay (NCATS).
